Test results from the supplement of paper PMC12582362.
Structures can show the parent of a compound that is named as a salt. About 30 (2%) of roughly 1,500 compounds showed activity. This is one part of a sample in which actives are shown more often than they occur. A number with no mark means an inactive call.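 How the source made its calls: active = robust z-score below -2; a few such results were not called.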

tested on: optoTopBP1 Flp-In 293 T-REx (HEK293) cells; experiment: light-induced TopBP1 condensate (nuclear foci) count, plate-normalised robust z-score vs non-control wells; higher = more TopBP1 condensates (negative = condensation inhibitor), active = hit call of the paper; conditions: 10 µM; incubation time 2 h

| Compound | light-induced TopBP1 condensate (z-score) |
| --- | --- |
| CC1(C)O[C@@H]2C[C@H]3[C@@H]4CCC5=CC(=O)C=C[C@]5(C)[C@H]4[C@@H](O)C[C@]3(C)[C@]2(C(=O)CO)O1 [Desonide] | -0.951 |
| O=P(O)(O)C(O)(Cc1cccnc1)P(=O)(O)O [Risedronic acid monohydrate] | -0.826 |
| CN[C@@H]1[C@H](O)[C@H](NC)[C@H]2O[C@@]3(O)C(=O)C[C@@H](C)O[C@H]3O[C@@H]2[C@H]1O [Spectinomycin dihydrochloride] | 0.546 |
| Cc1c(Cl)cccc1Nc1ncccc1C(=O)O [Clonixin Lysinate] | 0.77 |
| CC[C@H]1OC(=O)[C@H](C)[C@@H](O[C@H]2C[C@@](C)(OC)[C@@H](O)[C@H](C)O2)[C@H](C)[C@@H](O[C@@H]2O[C@H](C)C[C@H](N(C)C)[C@H]2O)[C@](C)(O)C[C@@H](C)/C(=N\OCOCCOC)[C@H](C)[C@@H](O)[C@]1(C)O [Roxithromycin] | 0.222 |
| CC(C)c1nc(CN(C)C(=O)N[C@H](C(=O)N[C@@H](Cc2ccccc2)C[C@H](O)[C@H](Cc2ccccc2)NC(=O)OCc2cncs2)C(C)C)cs1 [Ritonavir] | -1.47 |
| NC[C@H]1O[C@H](O[C@H]2[C@H](O)[C@@H](O[C@H]3O[C@H](CO)[C@@H](O)[C@H](N)[C@H]3O)[C@H](N)C[C@@H]2N)[C@H](N)C[C@@H]1O [Tobramycin] | -0.114 |
| CC(C)(CO)[C@@H](O)C(=O)NCCCC(=O)O [Hopantenate calcium] | 0.00401 |
| CN[C@@H]1[C@H](O[C@H]2[C@H](O[C@H]3[C@H](O)[C@@H](O)[C@H](N=C(N)N)[C@@H](O)[C@@H]3N=C(N)N)O[C@@H](C)[C@]2(O)C=O)O[C@@H](CO)[C@H](O)[C@H]1O [Streptomycin sulfate] | -0.213 |
| Cc1cc2nc3ccc(N(C)C)cc3[s+]c2cc1N [Tolonium chloride] | -9.72 (active) |
| CC(=O)[C@@]1(O)CC[C@H]2[C@@H]3C[C@H](C)C4=CC(=O)C=C[C@]4(C)[C@@]3(F)[C@@H](O)C[C@@]21C [Fluorometholone] | -0.232 |
| NC(=O)c1cc[n+](CC2=C(C(=O)[O-])N3C(=O)[C@@H](NC(=O)[C@@H](c4ccccc4)S(=O)(=O)O)[C@H]3SC2)cc1 [Cefsulodin sodium salt] | 0.128 |
| CC(C)[C@H](N)C(=O)OCC(CO)OCn1cnc2c(=O)nc(N)[nH]c21 (stereo partly drawn) [Valganciclovir hydrochloride] | 0.111 |
| C[C@H]1[C@H](OC(=O)CCC(=O)O)O[C@@H]2O[C@@]3(C)CC[C@H]4[C@H](C)CC[C@@H]1[C@@]24OO3 [Artesunate] | -0.0235 |
| CCCCOC(=O)c1ccccc1Nc1cccc(C(F)(F)F)c1 [Ufenamate] | -0.0275 |
| CC(=O)Oc1cccc2c1C(=O)c1c(OC(C)=O)cc(C(=O)O)cc1C2=O [Diacerein] | -1.09 |
| Cn1cc(C(=O)[C@@H]2CCc3[nH]cnc3C2)c2ccccc21 [Ramosetron hydrochloride] | -0.549 |
| OCCN1CCN(CCCN2c3ccccc3C=Cc3ccccc32)CC1 [Opipramol dihydrochloride] | -0.102 |
| CCC(C)n1ncn(-c2ccc(N3CCN(c4ccc(OCC5COC(Cn6cncn6)(c6ccc(Cl)cc6Cl)O5)cc4)CC3)cc2)c1=O (centres undefined) [Itraconazole] | -0.757 |
| CC[C@@]1(O)C(=O)OCc2c1cc1n(c2=O)Cc2cc3c(CN(C)C)c(O)ccc3nc2-1 [Topotecan] | -2.31 (active) |

| Compound | light-induced TopBP1 condensate (z-score) |
| --- | --- |
| CC(N)C12CC3CC(CC(C3)C1)C2 (stereo not drawn) [Rimantadine Hydrochloride] | -0.685 |
| CC(C)c1ccc2oc3nc(N)c(C(=O)O)cc3c(=O)c2c1 [Amlexanox] | -0.968 |
| CCOc1ccc2nc3cc(N)ccc3c(N)c2c1 [Ethacridine lactate] | 0.0605 |
| COc1ccc(CN(CCN(C)C)c2ccccn2)cc1 [Pyrilamine maleate] | -1.49 |
| CN(C)CCN(Cc1ccc(Cl)cc1)c1ccccn1 [Chloropyramine hydrochloride] | -0.941 |
| CC(COc1ccccc1)NC(C)C(O)c1ccc(O)cc1 (centres undefined) [Isoxsuprine hydrochloride] | -0.14 |
| C[C@H](NCc1ccc(OCc2cccc(F)c2)cc1)C(N)=O [Safinamide] | -0.127 |
| C#Cc1cccc(Nc2ncnc3cc(OCCOC)c(OCCOC)cc23)c1 [Erlotinib] | 1.27 |
| CCCCCOC(=O)Nc1nc(=O)n([C@@H]2O[C@H](C)[C@@H](O)[C@H]2O)cc1F [Capecitabine] | 0.43 |
| CSc1nc2cc(Cl)c(Oc3cccc(Cl)c3Cl)cc2[nH]1 [Triclabendazole] | -2.43 (active) |
| Cc1nc2ccccc2n1Cc1ccc(Cl)cc1 [Chlormidazole] | -0.19 |
| COc1cccc(CCc2ccccc2OCC(CN(C)C)OC(=O)CCC(=O)O)c1 (centres undefined) [Sarpogrelate hydrochloride] | 0.789 |
| CC(C)(CO)C(O)C(=O)NCCCO (centres undefined) [Panthenol (D)] | 0.585 |
| CO[C@H]1/C=C/O[C@@]2(C)Oc3c(C)c(O)c4c(c3C2=O)C2=NC3(CCN(CC(C)C)CC3)NC2=C(NC(=O)/C(C)=C\C=C\[C@H](C)[C@H](O)[C@@H](C)[C@@H](O)[C@@H](C)[C@H](OC(C)=O)[C@@H]1C)C4=O [Rifabutin] | -0.0256 |
| Oc1ccc(OCc2ccccc2)cc1 [Monobenzone] | -2.29 (active) |
| N[C@H](Cc1ccccc1)C(=O)O [D-phenylalanine] | -1.1 |
| O=C(O)COc1nn(Cc2ccccc2)c2ccccc12 [Bendazac] | -0.242 |
| Clc1ccc(C(Cn2ccnc2)OCc2csc3c(Cl)cccc23)c(Cl)c1 (centres undefined) [Sertaconazole nitrate] | 0.206 |
| COCC(=O)O[C@]1(CCN(C)CCCc2nc3ccccc3[nH]2)CCc2cc(F)ccc2[C@@H]1C(C)C [Mibefradil] | -2.07 (active) |
| CCN1CCN(Cc2ccc(Nc3ncc(F)c(-c4cc(F)c5nc(C)n(C(C)C)c5c4)n3)nc2)CC1 [Abemaciclib] | -0.486 |

| Compound | light-induced TopBP1 condensate (z-score) |
| --- | --- |
| CC(=O)OCC(=O)[C@@]12OC3(CCCC3)O[C@@H]1C[C@H]1[C@@H]3CCC4=CC(=O)C=C[C@]4(C)[C@@]3(F)[C@@H](O)C[C@@]12C [Amcinonide] | 0.776 |
| CC[N+](C)(CC)CCOC(=O)C1c2ccccc2Oc2ccccc21 [Methantheline bromide] | 0.691 |
| CN(C)[C@@H]1C(O)=C(C(=O)NCNCCCC[C@H](N)C(=O)O)C(=O)[C@@]2(O)C(O)=C3C(=O)c4c(O)cccc4[C@@](C)(O)[C@H]3C[C@@H]12 [Lymecycline] | 0.0668 |
| Cc1ccc2c(Cl)cc(Cl)c(O)c2n1 [Chlorquinaldol] | -9.09 (active) |
| CCN(CC)CCCC(C)Nc1ccnc2cc(Cl)ccc12 (centres undefined) [Chloroquine diphosphate] | -0.187 |
| OCC(CO)N[C@H]1C[C@](O)(CO)[C@@H](O)[C@H](O)[C@H]1O [Voglibose] | 1.28 |
| CC(=O)O[C@H]1C[C@@H]2CC[C@@H]3[C@H](CC[C@@]4(C)[C@H]3C[C@H]([N+]3(C)CCCCC3)[C@@H]4OC(C)=O)[C@@]2(C)C[C@@H]1N1CCCCC1 [Vecuronium bromide] | 0.392 |
| N[C@@H]1CCCCN(c2c(F)cc3c(=O)c(C(=O)O)cn(C4CC4)c3c2Cl)C1 [Besifloxacin hydrochloride] | -0.0694 |
| CCOc1ccccc1OCCN[C@H](C)Cc1ccc(OC)c(S(N)(=O)=O)c1 [(R)-Tamsulosin hydrochloride] | 0.258 |
| CC/C=C(\C(=O)N[C@@H]1C(=O)N2C(C(=O)OCOC(=O)C(C)(C)C)=C(COC(N)=O)CS[C@H]12)c1csc(N)n1 [Cefcapene pivoxil hydrochloride] | -0.782 |
| COc1cc(/C=C/C(=O)N2CCN(CC(=O)N3CCCC3)CC2)cc(OC)c1OC [Cinepazide maleate] | -0.187 |
| CCOC(=O)[C@H](CCc1ccccc1)N[C@@H](C)C(=O)N(CC(=O)O)C1Cc2ccccc2C1 [Delapril Hydrochloride] | 0.988 |
| CCN(CC)CCCC(C)Nc1c2ccc(Cl)cc2nc2ccc(OC)cc12 (centres undefined) [Quinacrine dihydrochloride hydrate] | -3.15 (active) |
| C[C@H]1[C@@H](O)O[C@@H]2O[C@@]3(C)CC[C@H]4[C@H](C)CC[C@@H]1[C@@]24OO3 [Artenimol] | 0.222 |
| CN(C)CCOC1=Cc2ccccc2Sc2ccc(Cl)cc21 [Zotepine] | 0.612 |
| CC[C@H]1OC(=O)C[C@@H](O)[C@H](C)[C@@H](O[C@@H]2O[C@H](C)[C@@H](O[C@H]3C[C@@](C)(O)[C@@H](O)[C@H](C)O3)[C@H](N(C)C)[C@H]2O)[C@@H](CC=O)C[C@@H](C)C(=O)/C=C/C(C)=C/[C@@H]1CO[C@@H]1O[C@H](C)[C@@H](O)[C@@H](OC)[C@H]1OC [Tylosin] | 0.755 |
| COc1cccc2c1C(=O)c1c(O)c3c(c(O)c1C2=O)C[C@@](O)(C(=O)CO)C[C@@H]3O[C@H]1C[C@H](N)[C@@H](O)[C@H](C)O1 [Epirubicin hydrochloride] | -3.05 (active) |
| CCN(CC)C(=S)SSC(=S)N(CC)CC [Disulfiram] | -4.41 (active) |
| CC(C)(C)NCC(O)CSc1nc(-c2ccc(C(N)=O)s2)cs1 (centres undefined) [Arotinolol hydrochloride] | -0.455 |
